# KCNQ2 inh: inhibitors of rat KCNQ2 potassium channel; O88943; CHO-K1 KCNQ2, FluxOR thallium flux, 20 min; stronger effect = lower value; B-score at 10 µM; hit rate 1.1% among 310,000;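 active means fluorescence ratio B-score at most minus 3 library SDs, with starting brightness B-score within 2 library SDs, cut at about -5.5 in these data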
# KCNQ2 enhance: enhances the rat KCNQ2 potassium channel; hit rate 0.54% among 310,000; O88943; AID 2239; B-score at 10 µM; CHO-K1 KCNQ2, FluxOR thallium flux fluorescence; stronger effect = higher value;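 active means fluorescence ratio B-score at least 3 SD of library B-scores, with initial fluorescence B-score within 3 of them, cut at about 5.3 in these data; same plate scores as AID 2156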;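 further: B-score of peak minus minimum over baseline fluorescence ratio after K+ and Tl+ stimulus; positive B-score means potentiation of KCNQ2 with more thallium influx and brighter signal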
# Kir21 confirm: confirmation of mouse Kir2.1 potassium channel inhibitors; hit rate 41% among 2,300; AID 2032; Kir2.1-expressing cells, FluxOR thallium flux fluorescence; stronger effect = lower value; Tl flux remaining, % of negative control (stronger effect = lower value), % at 10 µM; shares compounds with KCNQ2 enhance;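 active means Primary-screen hit whose thallium flux fell at least 3 control SD below untreated wells in both duplicates, with normal baseline fluorescence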;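 further: 0% = blank wells without stimulus and 100% = stimulated no-compound controls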
# HEK293 ctr: alters thallium flux in parental HEK293 cells, Kir2.1 counter-screen; hit rate 19% among 2,300; shares compounds with KCNQ2 enhance; FluxOR signal as % of negative control (100 = no effect), % at 10 µM; FluxOR thallium flux fluorescence; 0% = unstimulated blank wells;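 active means dye signal at least 3 control SD above or below untreated wells in both duplicates, raw fluorescence within 3, either direction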;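 further: percent is based on the flux ratio of peak minus minimum fluorescence over baseline F0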
# CHO-K1 Tl ctr: counter-screen for KCNQ2 potentiators: effect in parental CHO-K1 cells; shares compounds with KCNQ2 enhance; FluxOR thallium flux fluorescence; zero = vehicle mean+3SD, 100% = vehicle-minus-blank window; activity increase over 3SD of controls, % at 10 µM; hit rate 43% among 1,200; AID 2282;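 active means signal rise of at least 3 SD above the untreated control mean, in both duplicate wells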;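 further: counter screen of KCNQ2 potentiator hits so any rise reflects channel-independent effects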
# KCNQ1 pot spec: tests whether KCNQ2 potentiators also act on human KCNQ1; AID 2283; CHO KCNQ1 stable, FluxOR thallium flux fluorescence; beyond 3SD, as % of vehicle-control signal; shares compounds with KCNQ2 enhance; activation over 3SD threshold, % at 10 µM; hit rate 28% among 1,200;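 active means fluorescence ratio rise of at least 3 SD of vehicle wells above their mean, in both replicate wells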;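 further: 0% = vehicle mean plus 3 SD and 100% = vehicle minus unstimulated blank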
# KCNQ2 pot confirm: rat KCNQ2 channel potentiator confirmation; potentiation, less the hit threshold, % at 10 µM; hit rate 68% among 1,200; shares compounds with KCNQ2 enhance; CHO-KCNQ2 cells, FluxOR thallium flux fluorescence; AID 2287;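 active means fluorescence ratio rising 3 SD or more over the vehicle control mean in both replicates, plus primary screen hit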;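 further: peak minus minimum thallium fluorescence divided by baseline after K/Tl stimulus; 0% = vehicle mean plus 3 SD and 100% = vehicle minus unstimulated blank difference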
# Kir2-1 sel: tests whether KCNQ2 potentiators also affect mouse Kir2.1; hit rate 2% among 1,200; HEK293 Kir2.1, FluxOR thallium flux fluorescence; activity over 3SD threshold, % at 10 µM; shares compounds with KCNQ2 enhance;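 active means fluorescence ratio rise of at least 3 SD above the vehicle-control mean, seen in both replicates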;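 further: 0% = vehicle mean plus 3 SD and 100% = vehicle minus no-stimulus blank window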
# KCNQ2 W236L pot: rat KCNQ2 W236L mutant potentiation by KCNQ2 potentiators; shares compounds with KCNQ2 enhance; hit rate 10% among 940; CHO KCNQ2-W236L, automated patch clamp current; current increase over 3SD of negative controls (%), stronger effect = higher value, % at 25 µM;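 active means current increase at least 3 SD of the untreated controls above them in both duplicate recordings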
# Target sequence (O88943 whole entry W236L, looked up): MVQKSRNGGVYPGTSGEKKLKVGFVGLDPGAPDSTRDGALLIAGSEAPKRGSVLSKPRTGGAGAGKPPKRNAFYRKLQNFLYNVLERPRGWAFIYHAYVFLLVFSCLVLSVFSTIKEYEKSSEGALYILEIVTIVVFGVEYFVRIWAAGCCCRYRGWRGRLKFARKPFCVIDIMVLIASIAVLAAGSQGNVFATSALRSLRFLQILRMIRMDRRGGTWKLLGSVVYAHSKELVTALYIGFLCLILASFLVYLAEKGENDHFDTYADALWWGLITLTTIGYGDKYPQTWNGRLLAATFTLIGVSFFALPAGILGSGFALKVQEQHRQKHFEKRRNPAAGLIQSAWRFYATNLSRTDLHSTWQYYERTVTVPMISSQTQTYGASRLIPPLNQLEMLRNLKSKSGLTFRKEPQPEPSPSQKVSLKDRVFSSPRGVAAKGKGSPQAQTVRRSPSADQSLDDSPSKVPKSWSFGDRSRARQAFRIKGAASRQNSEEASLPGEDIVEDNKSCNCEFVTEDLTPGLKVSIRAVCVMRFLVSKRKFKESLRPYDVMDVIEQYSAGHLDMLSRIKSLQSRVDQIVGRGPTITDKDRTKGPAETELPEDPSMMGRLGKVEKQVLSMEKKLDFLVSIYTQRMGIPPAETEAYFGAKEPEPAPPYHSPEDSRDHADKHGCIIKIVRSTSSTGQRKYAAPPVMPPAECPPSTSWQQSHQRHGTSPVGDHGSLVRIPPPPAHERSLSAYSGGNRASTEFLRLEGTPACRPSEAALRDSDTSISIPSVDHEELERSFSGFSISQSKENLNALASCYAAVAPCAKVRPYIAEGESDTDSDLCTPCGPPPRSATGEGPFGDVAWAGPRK
# * hit, by the source's call; i = inactive; · = no result given. Compounds with a hit are over-represented: about 1.6% of the library has one in this group of screens.
SMILES,KCNQ2 inh,KCNQ2 enhance,Kir21 confirm,HEK293 ctr,CHO-K1 Tl ctr,KCNQ1 pot spec,KCNQ2 pot confirm,Kir2-1 sel,others
Cc1ccc(C(C)NC(=O)C23CC4CC(CC(C4)C2)C3)cc1 (centres undefined),i,6*,i,i,-4,65*,6.5*,-22,KCNQ2 W236L pot=i
CCc1ccc(NC(=O)CSCCO)cc1,i,0.6,·,·,·,·,·,·,
COc1ccc(C(=O)NCCn2cc(SCC(=O)NCC3CCCO3)c3ccccc32)cc1OC (centres undefined),i,·,·,·,·,·,·,·,
Cc1ccccc1OCC(=O)Nc1c2c(nn1C(C)(C)C)CS(=O)(=O)C2,i,0.42,·,·,·,·,·,·,
O=S(=O)(NCc1csc(-c2cccs2)n1)c1ccc(Cl)cc1,i,·,42%*,i,·,·,·,·,
Clc1ccc(COc2ccccc2CNCc2cccnc2)cc1,i,0.38,·,·,·,·,·,·,
Cc1ccc2c(c1)N(C(=O)CCC(=O)NCc1ccccc1)CC(C)O2 (centres undefined),i,·,·,·,·,·,·,·,
Cc1oc2ccc(OCc3ccccc3Cl)cc2c1C(=O)O,i,2.9,·,·,·,·,·,·,
CC1=CC(C)(C)n2c(O)c(N=NC(N)=S)c3c(C)ccc1c32,i,0.15,·,·,·,·,·,·,
CCn1c(SCC(=O)N2CCCCC2C)nc2c1c(=O)n(C)c(=O)n2C (centres undefined),i,1.6,·,·,·,·,·,·,
CC(OC(=O)c1cccc(-n2cnnn2)c1)C(=O)Nc1cccc(Cl)c1 (centres undefined),i,1.2,i,i,·,·,·,·,
CC(NCc1cc(Br)ccc1OCC(=O)NCc1ccccc1)c1ccccc1 (centres undefined),i,·,43%*,i,·,·,·,·,
Cc1cccc2[nH]c3c(N4CC=C(c5ccc(F)cc5)CC4)ncnc3c12,i,·,·,·,·,·,·,·,
O=C1CC(N2CCN(Cc3ccc(Cl)cc3)CC2)C(=O)N1CCc1ccccc1 (centres undefined),i,5.8*,i,i,-9,-22,22*,-53,KCNQ2 W236L pot=i
Cc1ccc(C(C)NC(=O)c2ccc3c(c2)OCO3)cc1C (centres undefined),i,10*,i,i,-17,-2,52*,-32,KCNQ2 W236L pot=i
CC(=O)c1ccc(OCC(=O)N2CCCC(Nc3ccc(C)c(C)c3)C2)cc1 (centres undefined),i,·,·,·,·,·,·,·,
COC(=O)CSC1=NS(=O)(=O)c2ccccc21,-7.9*,-7.9,58%*,i,·,·,·,·,
CCOC(=O)c1cc2c(=O)c3ccccc3oc2nc1C,i,0.29,·,·,·,·,·,·,
Cc1ccc2c(c1)C(c1ccncc1)=NNC(c1ccccc1)=N2,i,·,·,·,·,·,·,·,
CC1=C(C(=O)OCc2ccccc2)C(c2cccc(F)c2)NC(=O)N1 (centres undefined),i,0.13,·,·,·,·,·,·,
Cc1ccc(S(=O)(=O)Oc2ccccc2/C=N/NC(N)=S)cc1,i,0.42,·,·,·,·,·,·,
Cc1nn(-c2ccccc2)c2nc3c(cc12)C(=O)CCC3,i,0.48,·,·,·,·,·,·,
Cc1cc2nc(-c3ccc[nH]c3=O)n(Cc3ccccc3F)c2cc1C,i,·,·,·,·,·,·,·,
O=C(O)C1(P(=O)(c2ccc(Cl)cc2)c2ccc(Cl)cc2)CC1,i,0.44,·,·,·,·,·,·,
Cc1ccc(-c2nn(-c3ccccc3)cc2/C=N/O)cc1,i,5.4*,i,i,-14,-15,15*,-32,KCNQ2 W236L pot=i
SMILES,KCNQ2 inh,KCNQ2 enhance,Kir21 confirm,HEK293 ctr,CHO-K1 Tl ctr,KCNQ1 pot spec,KCNQ2 pot confirm,Kir2-1 sel,others
COc1ccc(CC(=O)N/N=C(\C)CC(=O)Nc2ccc3c(c2)OCCO3)cc1OC,i,·,·,·,·,·,·,·,
CC1=CN2C(=NC(=O)CC2(C)C(=O)N(CC(=O)NC2CCCC2)Cc2ccc(Cl)cc2)C=C1 (centres undefined),i,0.04,·,·,·,·,·,·,
Cn1cccc1C(=O)NCC(c1ccco1)N1CCCCC1 (centres undefined),i,·,·,·,·,·,·,·,
Cc1nn2c(NCCN(C)C)c3c(nc2c1-c1ccccc1)CCCC3,i,6.1*,·,·,-24,-13,-33,-64,
COc1ccc(OC)c(NC(=O)Nc2ccc(O)c3ccccc23)c1,i,·,·,·,·,·,·,·,
C=CCOc1ccccc1CNCCc1ccc(S(N)(=O)=O)cc1,i,·,·,·,·,·,·,·,
O=C(NCc1nnc(SCC(=O)N2CCCCC2)o1)c1c(F)cccc1Cl,i,·,·,·,·,·,·,·,
CCN(CC)c1nc(Nc2ccc([N+](=O)[O-])cc2)nc(N(CC)CC)n1,i,1.9,·,·,·,·,·,·,
COc1cccc2sc(Nc3nc(-c4ccccn4)cs3)nc12,i,21*,i,i,-10,-13,-89,-45,KCNQ2 W236L pot=i
Cc1cc(C(F)(F)F)nc(SCC(=O)NC2CC3CCC2C3)n1 (centres undefined),i,6*,·,·,-13,-11,43*,-54,KCNQ2 W236L pot=i
Cc1ccc(Nc2cc(C)nc3ccc(C)cc23)cc1,i,0.17,48%*,i,·,·,·,·,
CC(C)Oc1ccc(CNC(=O)CCC(=O)N2CC(C)Sc3ccccc32)cc1 (centres undefined),i,·,·,·,·,·,·,·,
CC(=O)N1CCN(S(=O)(=O)c2cccc(C(=O)NNC(=O)COc3ccc(Cl)cc3C)c2)CC1,i,·,·,·,·,·,·,·,
Cc1c[nH]c2cccc(OCC(CNC(C)(C)C)OC(=O)c3ccccc3)c12 (centres undefined),i,·,·,·,·,·,·,·,
Cc1ccc(NC(=O)CCOc2ccccc2)c(C)c1,i,6*,i,i,-6,49*,5.5*,-22,KCNQ2 W236L pot=i
CCC(C)c1ccccc1OCCCNC1CCCC1 (centres undefined),i,1.3,63%*,i,·,·,·,·,
O=C(CCS(=O)(=O)c1ccc(Br)s1)NC1CCCCCC1,i,1.2,i,70%*,·,·,·,·,
Cc1oc2ccc(O)cc2c1C(=O)c1ccc(Br)cc1,i,·,·,·,·,·,·,·,
COC(=O)c1ccc(N2CCCCC2)c(N)c1,i,·,·,·,·,·,·,·,
CC(=O)C1=C(c2ccccc2)NC(=O)NC1c1ccccc1 (centres undefined),i,0.49,·,·,·,·,·,·,
Cc1cccc(CS(=O)(=O)c2ncc(Cl)c(C(=O)Nc3c(C)cccc3C)n2)c1,i,·,i,i,·,·,·,·,
COc1cccc(C(C)NC(=S)NCc2ccc(F)cc2)c1 (centres undefined),i,3.2,48%*,i,·,·,·,·,
CCc1ccc2c(CN3CCN(S(=O)(=O)c4ccc5c(c4)OCCO5)CC3)cc(=O)oc2c1,i,0.46,·,·,·,·,·,·,
Cc1ccc(Nc2[nH]c(=O)c3ccccc3c2C(=O)c2ccccc2)cc1,i,·,·,·,·,·,·,·,
O=C(NC(=S)N1CCc2ccccc21)c1ccccc1Cl,i,8.9*,i,i,14*,-12,62*,-14,KCNQ2 W236L pot=i
Cc1ccc(NC(=O)CSC(N)=O)cc1Cl,i,5.3,i,i,-24,-22,3.0*,-42,KCNQ2 W236L pot=i

# High-throughput results deposited in PubChem by Johns Hopkins Ion Channel Center.
